Bioassay records: PubChem, National Center for Advancing Translational Sciences (NCATS)
DT40 TDP1 CPT – growth inhibition of DT40 Tdp1-/-;hTDP1 cells with camptothecin (screen for TDP1 inhibitors). Potency, µM (titrated, usually from 46.2 µM), actives largely listed as inhibitors. AID 686979. chicken DT40 Tdp1-/-;hTDP1 cells + 20 nM CPT, ATP luminescence, 48 h. hit rate 12% among 420,000; note: nearly all actives have a fitted effect of over 55% in size
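Chicken DT40 Tdp1-/- cells stably complemented with human TDP1 were seeded at 400 cells/well in medium containing 20 nM camptothecin, exposed to pin-transferred compounds, and grown at 37 °C for at least 48 hr. Viability was read as ATP luminescence.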
VP16 counter – Gal4-VP16 reporter inhibition counter-screen; Potency, µM (highest dose often 53.6 µM), hits mostly inhibitors; Drosophila S2 Gal4-VP16 UAS-luciferase, luminescence, 20 h; hit rate 3.5% among 310,000;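 note: Gal4-VP16 expression switched on by copper sulfate through the metallothionein promoter; nearly all actives have a fitted effect of over 50% in size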
TDP1 cell noCPT – qHTS for Inhibitors of human tyrosyl-DNA phosphodiesterase 1 (TDP1): qHTS in cells in absence of CPT; hit rate 15% among 420,000; AID 686978, 2013; Potency, µM (titrated, usually from 46.2 µM), usual class: inhibitors; DT40 Tdp1-/- hTDP1 cells, no CPT, ATP luminescence, 48 h; note: nearly all actives have a fitted effect of over 55% in size
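Growth kinetics read by CellTiter-Glo luminescence after ≥48 hr at 37 °C. Cells: DT40 Tdp1-/- stably carrying human TDP1, 400 per well, compound exposure in the absence of CPT (DMSO vehicle).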
RORgamma inh – blocks mouse ROR gamma transcriptional activity; P51450; Drosophila S2 Gal4-RORgamma UAS-luciferase reporter, 20 h; Potency, µM (series often up to 53.6 µM), hits mostly inhibitors; hit rate 5.4% among 310,000; note: nearly all actives have a fitted effect of over 60% in size
Target sequence (P51450 whole entry, looked up, the tested form may be a part): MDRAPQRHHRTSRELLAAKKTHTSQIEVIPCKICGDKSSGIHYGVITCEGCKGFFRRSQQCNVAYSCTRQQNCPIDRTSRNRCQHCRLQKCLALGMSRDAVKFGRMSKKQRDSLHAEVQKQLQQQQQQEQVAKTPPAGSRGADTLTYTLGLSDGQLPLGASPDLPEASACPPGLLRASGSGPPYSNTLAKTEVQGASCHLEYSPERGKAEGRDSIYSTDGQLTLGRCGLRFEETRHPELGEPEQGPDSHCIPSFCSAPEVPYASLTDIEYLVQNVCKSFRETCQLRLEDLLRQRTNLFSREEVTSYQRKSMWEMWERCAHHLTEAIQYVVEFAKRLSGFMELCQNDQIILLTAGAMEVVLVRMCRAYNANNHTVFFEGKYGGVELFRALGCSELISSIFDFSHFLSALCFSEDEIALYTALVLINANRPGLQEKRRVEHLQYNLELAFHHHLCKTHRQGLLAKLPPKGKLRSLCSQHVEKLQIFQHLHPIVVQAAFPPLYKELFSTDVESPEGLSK
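Luciferase reporter read in Schneider cells carrying Gal4-RORγ (mouse) and UAS-Photinus luciferase; cells given compound 1 h before 700 uM copper sulfate induction, then incubated 20 h at ambient temperature.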
IL-1B inflam inh – inhibitors of inflammasome signaling (IL-1 beta secretion); THP-1 LPS/ATP IL-1B secretion, AlphaLISA, 16 h; stronger effect = lower value; activity change, % at 57.5 µM; hit rate 4.7% among 360,000; in the data active = activity change below about -50%; inconclusive = mostly about -30% to -49%
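Secreted IL-1B measured by AlphaLISA bead assay after 16 h compound exposure of THP-1 cells; compounds (final up to 57.5 uM) added 1 h before LPS (250 ng/mL) and ATP (1.25 mM) stimulation; lower signal means less secretion.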
LDHA block – inhibitors of human lactate dehydrogenase A; P00338; purified LDHA, NADH/diaphorase-resazurin fluorescence; stronger effect = lower value; activity change, % (values are at about 110 or 230 µM); hit rate 0.15% among 480,000; AID 1347041; in the data active = activity change below about -30%; inconclusive = mostly about -25% to -30%
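LDH5 2 nM; NADH 0.06 mM, pyruvate 0.2 mM; 200 mM Tris pH 7.4, EDTA, Tween-20; 5 min RT. Detection: diaphorase 0.133 mg/mL + resazurin 37 µM, fluorescence ex540/em590 at 0 and 20 min; normalized to enzyme-free and DMSO wells.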
Hits are given with their value. A selection: hits, their analogues and other compounds. The true share with any hit is near 18%. Unless noted, calls come from the whole dose curve; as a rule, active = well fitted curve in the direction sought with a large enough effect; inconclusive = small, poorly fitted or top-dose-only effect, or another doubt; inactive = no such curve, though single readings can be large; an effect the other way counts as inactive or inconclusive.

What do the screens show for `O=C1NC(=O)C(Cc2ccccc2)(Cc2ccccc2)C(=O)N1Cc1ccccc1`?
DT40 TDP1 CPT: 23.1µM; TDP1 cell noCPT: inconclusive; IL-1B inflam inh: -53.8; LDHA block: inactive

Results for C=CC(=O)OCC(CC)CCCC (stereo unspecified) ?
VP16 counter: inactive; RORgamma inh: inactive

How did Cc1cccc(-n2c(O)c(C=Nc3ccc(Br)cn3)c(=O)[nH]c2=O)c1 do in these assays?
DT40 TDP1 CPT: 10.3µM; VP16 counter: inactive; TDP1 cell noCPT: 16.4µM; RORgamma inh: inconclusive; IL-1B inflam inh: inactive; LDHA block: inactive

Results for CCCOc1ccc(N2C(=O)CC(N3CCC(O)(c4cccc(C(F)(F)F)c4)CC3)C2=O)cc1 (stereo unspecified) ?
DT40 TDP1 CPT: inactive; VP16 counter: inactive; TDP1 cell noCPT: inactive; RORgamma inh: inconclusive; IL-1B inflam inh: inactive; LDHA block: inactive

Results for CC(C)=CCCC1(C)C=Cc2c(O)c3c(c(CC=C(C)C)c2O1)OC12C(=CC4CC1C(C)(C)OC2(C/C=C(/C)C(=O)O)C4=O)C3=O (stereo unspecified) ?
DT40 TDP1 CPT: 0.92µM; VP16 counter: 5.01µM; TDP1 cell noCPT: 1.03µM; RORgamma inh: 3.16µM

Results for Nc1c(C(=O)Nc2cccc(Br)c2)sc2nc3c(cc12)N1CCC3CC1 ?
LDHA block: inactive

What do the screens show for `CN1C(=O)C(=Cc2ccccc2OCCOc2ccc([N+](=O)[O-])cc2)C(=O)N(C)C1=O`?
DT40 TDP1 CPT: inconclusive; VP16 counter: inactive; TDP1 cell noCPT: 23µM; RORgamma inh: inactive; IL-1B inflam inh: inactive; LDHA block: inactive

What do the screens show for `Cc1noc(C)c1COc1ccc(CC(=O)N(CCC#N)CCN2CCOCC2)cc1`?
LDHA block: inactive

What do the screens show for `CC[C@H](O)C(C[C@H](C)N(C)C)(c1ccccc1)c1ccccc1`?
DT40 TDP1 CPT: 44.1µM; TDP1 cell noCPT: inconclusive

Results for Clc1ccc(Cl)c(-c2ccc(CNC3CN4CCC3CC4)o2)c1 (stereo unspecified) ?
LDHA block: inactive

Results for COc1cc(C#Cc2c(-c3cncn3C)n(C)c3ccc(-c4cnc(N5CCOCC5)nc4)cc23)cc(OC)c1 ?
DT40 TDP1 CPT: 16.4µM; TDP1 cell noCPT: 11.6µM; IL-1B inflam inh: inconclusive; LDHA block: inactive

Results for COP(=O)(OC)OC=C(Cl)Cl ?
DT40 TDP1 CPT: inconclusive; VP16 counter: inactive; TDP1 cell noCPT: 11.9µM; RORgamma inh: inactive

How did COc1ccc(CCNCc2ccc(C)s2)cc1 do in these assays?
LDHA block: inactive

How did CCC(=O)CCCCC[C@@H]1NC(=O)[C@H]2CCCCN2C(=O)[C@H]([C@@H](C)CC)NC(=O)[C@H](Cc2cn(OC)c3ccccc23)NC1=O do in these assays?
VP16 counter: inactive; RORgamma inh: inactive

How did O=C(CNC(=O)c1cccc(S(=O)(=O)N2CCc3ccccc32)c1)Nc1ccccc1Br do in these assays?
DT40 TDP1 CPT: inconclusive; TDP1 cell noCPT: inconclusive; IL-1B inflam inh: inconclusive; LDHA block: inactive

What do the screens show for `CCSc1cc(C2C(C#N)=C(N)Oc3n[nH]c(C)c32)c(C)o1` (stereo unspecified)?
DT40 TDP1 CPT: inconclusive; VP16 counter: inconclusive; TDP1 cell noCPT: 16.4µM; RORgamma inh: 11.2µM; IL-1B inflam inh: -96.6; LDHA block: inactive

What do the screens show for `O=C(Nc1cc(C(F)(F)F)cc(C(F)(F)F)c1)c1cccn(Cc2ccccc2Cl)c1=O`?
DT40 TDP1 CPT: inconclusive; TDP1 cell noCPT: inconclusive; LDHA block: inactive

How did CN(CC(=O)Nc1cccc(F)c1)CC(=O)Nc1cccc(S(=O)(=O)N(C)c2ccccc2)c1 do in these assays?
DT40 TDP1 CPT: 23.1µM; TDP1 cell noCPT: 23.1µM; IL-1B inflam inh: -78.8; LDHA block: inactive
